According to PubChem BioAssay (NCI):
“And” between values parts separate entries of the source, which are not always exact repeats. Equal entries are not always repeated. This is part of a sample that, as a whole, favours compounds with a hit. Of some 83,000 tested, about 20% had one in any assay.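 The test compound was applied at a single concentration to cells in 96-well plates for 48 hours, and percent growth was recorded.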 The source made the active and inactive calls. The calls were made as follows: active = growth percent below 10; inactive = the rest.

system: MDA-MB-468 breast; test: NCI-60 one-dose screen, 48 h (100 = growth as untreated, 0 = no growth, -100 = all killed); conditions: 10 µM unless noted

| Compound | growth |
| --- | --- |
| O=C1CSC(=S)N1Cc1cccnc1 | 47.6% (inactive) |
| CS(=O)(=O)c1ncc(-c2ccccc2)cn1 | 95.6% (inactive) |
| CCN1CCN(c2cc(C)nc(N(CCCNc3ccnc4cc(Cl)ccc34)Cc3cccs3)n2)CC1 | -26.4% (active) |
| COCCn1cc(-c2nc(-c3cc4cccnc4n3C)cs2)c2cc(OC)ccc21 | -28% (active) |
| CCCCCCCCNC(=O)[C@@H](N)CSCOC(C)=O | 89.8% (inactive) |
| C=COC(=O)CCCCCCCCC | 100% (inactive) |
| C#CCOc1ccc2ncnc(NCc3cccc(NC(=O)CCl)c3)c2c1 | 4.87% [8.25 µM] (active) |
| O=C(CI)Nc1ccc(O)c2ccccc12 | -71.7% (active) |
| Cc1ccc2[nH]c3nc4cccnc4c(C)c3c2c1 | -35% (active) |
| C=CCN(C)S(=O)(=O)/N=C1\NC(=O)NC1=C(Cl)Cl | 28.7% (inactive) |
| Cc1nc2sc(C(=O)Nc3cccc(Br)c3C)c(N)c2cc1C(O)c1ccccc1 (configuration not stated) | 17.9% (inactive) |
| FC(F)(F)c1cc(Nc2cccc(Oc3ccc(NC4=NCCN4)nc3)c2)ccc1Cl | -37.6% (active) |
| O=C(CCN1CCCC1)Nc1ccc2c(NCCc3ccccc3)c3ccccc3nc2c1 | -40.8% (active) |
| Nc1ccc(Nc2nccc(-c3ccc4ccccc4c3)n2)cc1 | -10.6% (active) |
| CCOc1cc(CNc2ccc(N3CCOCC3)c(C(=O)O)c2)ccc1OC | 94.7% (inactive) |
| CCCCN(CCCC)CCC(=O)c1ccc(OC)c2ccccc12 | -18.7% (active) |
| O=S(=O)(NCCNc1cc(-c2cn(-c3ccccc3)nc2-c2cccc(O)c2)ccn1)c1ccc(C(F)(F)F)cc1 | 21.6% (inactive) |
| Cn1cnc2nc[nH]c2c1=S | 107% (inactive) |
| COc1cc2cc3c(nc2cc1OC)CCN3Cc1ccc(NC(=O)Nc2cc(C(F)(F)F)cc(C(F)(F)F)c2)cc1 | 52.9% (inactive) |
| CCCCCCCCCCCCCC[N+](C)(C)CCCCCCCCCCCCCC | 21.4% (inactive) |
| CNC(=O)c1cc(Oc2cccc3nc(Nc4ccc(F)c(Cl)c4)ccc23)ccn1 | 6.51% (active) |
| Nc1ccc2c(c1)/C(=N/O)c1cc([N+](=O)[O-])ccc1-2 | 89.8% (inactive) |
| C=C(C)[C@@H]1C[C@H](O)Cc2cc(F)ccc2N1 | 89.3% (inactive) |
| O=C(Nc1ncc(Cc2cc(C(F)(F)F)ccc2Cl)s1)c1cccs1 | -0.706% (active) |
| CC12CCC3C4(C)COC(c5ccco5)OC4CCC3(C)C1CC(C1=CCOC1=O)O2 (configuration not stated) | 91.8% (inactive) |
| CC(=O)Oc1cc(C(=O)O)cc(OC(C)=O)c1OC(C)=O | 98.6% (inactive) and 108% (inactive) |
| CC1=C2[C@@H](CC1)[C@]1(C)O[C@@](C3CCNCC3)(C[C@H]1OC(=O)CO)[C@H]2OC(=O)/C=C/c1ccccc1 | 75.3% (inactive) |
